A selection: hits, their analogues and other compounds. The true share with any hit is near 6%.
D1 potentiator = enhances dopamine response at the human D1 receptor; 360,000 compounds, 0.036% hits; HEK293 TREx D1 cells, calcium flux, dopamine EC20 potentiation; potentiation, % at 10 µM; P21728; in the data active means potentiation above about 30%; further: 0% is about no effect
D3 ag = D3 dopamine receptor (human) agonism; P35462; D3R DiscoveRx beta-arrestin cells, luminescence, 90 min; max activation, %; 410,000 compounds, 0.58% hits; AID 652048; in the data active means max activation above about 30%; further: 0% is about no effect
Target sequence (P35462 whole entry, looked up): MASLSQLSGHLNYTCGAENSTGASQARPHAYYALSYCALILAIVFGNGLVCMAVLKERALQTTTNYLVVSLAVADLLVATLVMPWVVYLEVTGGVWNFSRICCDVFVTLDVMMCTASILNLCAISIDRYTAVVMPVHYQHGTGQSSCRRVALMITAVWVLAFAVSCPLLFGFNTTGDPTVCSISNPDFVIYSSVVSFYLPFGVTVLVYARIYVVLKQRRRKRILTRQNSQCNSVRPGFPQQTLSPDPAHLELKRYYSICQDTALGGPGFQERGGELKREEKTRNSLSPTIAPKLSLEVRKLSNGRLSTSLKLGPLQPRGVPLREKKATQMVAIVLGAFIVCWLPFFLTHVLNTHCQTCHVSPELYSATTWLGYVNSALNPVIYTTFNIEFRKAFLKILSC
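Cells at 1500/well, incubated overnight, then treated with pinned compounds (dopamine as control) for 90 min at 37 degrees C. DiscoveRx reagent added for 30 - 60 minutes at room temperature; luminescence read.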
D1 antag = antagonists of human D1 dopamine receptor; HEK293 TREx D1 cells, calcium flux, dopamine EC80; hits give low values; 360,000 compounds, 3.2% hits; P21728; AID 504652; activity change, negative = inhibition, % at 10 µM; in the data active means activity change below about -30%; further: on the % scale 0 is the no-effect control and ±100 the full control effect
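Inducible Hek293 Trex D1 cells (tetracycline, overnight, 30 C). Calcium dye 30–90 min RT. Antagonist mode: EC80 dopamine added after 180 s compound read.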
DRD3 antagonist = blocks the human D3 dopamine receptor; max response, negative = inhibition, %; D3R cells, DiscoveRx beta-arrestin luminescence, antagonist mode; hits give low values; 360,000 compounds, 2.5% hits; P35462; in the data active means max response below about -50%; inconclusive means no clear call, values can overlap the other calls; further: on the % scale 0 is the no-effect control and ±100 the full control effect
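Cells plated overnight at 1500 cells/well, then exposed to library compounds with dopamine controls for 90 minutes at 37 degrees C. DiscoveRx reagent added for 30–60 minutes at room temperature; luminescence read, quantitative HTS format.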
D1 agonist = human D1 receptor agonism. P21728. HEK293 T-REx D1 cells, calcium flux, agonist mode. activation, % at 2 µM. 360,000 compounds, 1% hits. AID 504660; in the data active means activation above about 30%; further: 0% is about no effect
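Inducible HEK293 T-REx D1 cells, force-coupled to calcium signalling, were plated at 4000 cells/well with tetracycline and held overnight at 30 C. After no-wash calcium dye loading, compound-evoked calcium rise over 180 s flagged agonists.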
Starred values were filed as active, the others as inactive; ? = inconclusive; . = no result given.

SMILES | D1 potentiator | D3 ag | D1 antag | DRD3 antagonist | D1 agonist
COc1ccc(Cl)cc1NC(=O)CN1CCCCCC1 | 4.3 | -16.9 | 7.7 | ? | 2.0
Cc1ccc(S(=O)(=O)N2CCC(C(=O)Nc3ccc(C)c(Cl)c3)CC2)cc1 | -5.0 | 8.2 | -39.0* | . | 14.4
O=c1cc(C(F)(F)F)[nH]c2ccc(OC(F)(F)F)cc12 | 2.4 | 32.6* | -10.3 | 30.5 | 29.5
COc1ccccc1Cc1c(-c2ccc(C#N)cc2)nc2c3ccccc3ccn12 | . | -15.9 | . | 0.0 | .
Cc1ccc(CNCc2ccc3c(c2)n(C)c(=O)n3C)cc1 | -1.1 | -12.6 | 10.7 | . | 5.0
C=CCOC(=O)C1=C(C)NC(SC)=C(C#N)C1c1cccs1 (stereo not drawn) | -5.8 | 0.2 | -20.1 | 0.2 | -0.1
COc1cc(-c2nnc(-c3cccnc3)o2)cc(OC)c1OC | -10.9 | -2.1 | -88.2* | 0.8 | 0.7
O=C(NC(=S)Nc1ccc2cn[nH]c2c1)c1ccccc1 | -3.6 | 1.3 | -35.0* | -5.6 | 9.6
CCOc1ccc(Nc2cc(C)nc(-n3nc(C)cc3C)n2)cc1 | -5.3 | 0.6 | -33.2* | -52.3* | 1.3
Cc1ccc(NC(=S)N(C)N)cc1Cl | 19.0 | -6.5 | -8.4 | -7.0 | 1.6
COc1ccccc1NC(=O)Cn1c(=O)c(CNc2ccccc2)cc2cc(OC)c(OC)cc21 | -1.7 | -14.3 | 1.6 | . | 68.6*
Cc1ccccc1Oc1cc(NC(=O)CCCn2nc(C)c([N+](=O)[O-])c2C)cc([N+](=O)[O-])c1 | -5.0 | 1.3 | -22.2 | -17.2 | 0.5
COc1ccc(Br)cc1CN1CCN(C(=O)c2ccc(OC)c(OC)c2)CC1 | -6.8 | -17.5 | -3.9 | -20.2 | -0.1
CCN(CC)CCN(Cc1cc2cc(C)c(C)cc2[nH]c1=O)C(=S)NCc1ccco1 | 7.0 | -26.7 | -12.0 | -72.3* | 3.8
Cc1ccc(C(=O)O)cc1NC(=S)NC(=O)c1ccc(-c2ccccc2)cc1 | 1.0 | -23.3 | -12.8 | -52.4* | 0.0
Cc1ccc(C=C(C#N)C(=O)c2ccccc2)cc1 | . | 2.4 | . | 13.3 | .
Cc1cc(SCC(=O)Nc2nsc(-c3ccc(C(C)(C)C)cc3)n2)nc2ccccc12 | 3.8 | 10.2 | 9.2 | . | 5.5
Cc1nc(-c2ccc(S(=O)(=O)Nc3ccc(OC(F)(F)F)cc3)cc2)co1 | -3.9 | 5.8 | 20.6 | . | 4.6
Cn1ncc(Cl)c1C(=O)Nc1ccc2c(c1)CCC2 | 3.4 | -10.2 | -5.5 | 0.9 | 2.3
CC(C)c1ccccc1OCC(O)CN1CCN(S(=O)(=O)c2ccc([N+](=O)[O-])cc2)CC1 (stereo not drawn) | -3.7 | -18.3 | 0.2 | -54.9* | 1.0
CCOc1cccc(C(=O)N(Cc2ccc(CC)cc2)C2CCS(=O)(=O)C2)c1 (stereo not drawn) | 1.2 | -7.8 | 11.1 | . | -0.3
CCN(CC)c1ccc(/C=C(\C#N)C(=O)c2ccc(Br)cc2)cc1 | -10.1 | -5.3 | -47.6* | -24.9 | 258.5*
CCC(C)NCCCCOc1ccc(Cl)cc1C (stereo not drawn) | -4.8 | -10.6 | -16.5 | -59.5* | 16.0
CCOc1ccc(/C=C/c2nc(C#N)c(NC3CCCCC3)o2)cc1 | 0.1 | -4.4 | -37.8* | . | 5.2
COc1ccc(NC(=S)Nc2ccc3snnc3c2)cc1 | -5.3 | 2.2 | -12.6 | -15.0 | 4.0
SMILES | D1 potentiator | D3 ag | D1 antag | DRD3 antagonist | D1 agonist
O=C(NCc1ccccc1)c1ccc(-c2ccccc2C(F)(F)F)o1 | -5.8 | -89.7 | -7.6 | -55.8* | 12.7
Cn1c(=NC(=O)C2CC2)sc2cccc(F)c21 | -6.5 | -0.9 | -40.5* | 20.2 | 2.9
S=c1[nH]nc(-c2cccnc2)n1/N=C/c1ccccc1 | 0.4 | 4.5 | -20.5 | -24.8 | 0.7
COc1cc(/C=C/c2nc(C#N)c(NCCc3ccccc3)o2)cc(OC)c1OC | 3.1 | 1.2 | 0.7 | . | 1.1
Cc1ccccc1Nc1nc(N)c(C(=O)c2ccccc2Cl)s1 | -3.0 | 8.1 | -48.2* | . | 95.5*
Cc1cc2c(s1)c1cnn(Cc3cccc(C)c3F)c(=O)c1n2C | -0.9 | . | 3.9 | . | 4.6
C=CCc1cc(Cl)ccc1OCCN(C)C | -14.1 | -55.4 | 13.3 | -54.5* | 6.2
Cn1nnnc1SCC(=O)Nc1nc(-c2ccccc2)c(-c2ccccc2)o1 | -2.0 | -6.9 | 12.7 | -52.6* | 2.1
CC1CCN(C(=S)Nc2ccc(SC(F)F)cc2)CC1 | -4.4 | -20.8 | -41.2* | -10.1 | 4.8
Cc1cccc(CCNC(=O)C2CCC(CNS(=O)(=O)c3c(C)cc(C)cc3C)CC2)c1 (stereo not drawn) | 1.0 | -3.0 | -6.4 | . | 9.2
Cc1ccnc2nc(NC(=O)c3ccco3)nn12 | 1.6 | -2.4 | -4.8 | -66.1* | 0.5
CCCCn1c(=N)n(CC(=O)c2ccc(Br)s2)c2ccccc21 | -3.0 | -9.0 | 20.2 | 0.8 | 44.2*
C=CCOC(=O)/C(=C\c1ccccc1)NC(=O)c1ccco1 | -4.0 | 5.4 | -43.1* | 1.4 | 3.4
Cc1cc(C)c(C(=O)CC(=O)c2ccccc2Cl)c(O)c1 | 6.2 | -11.7 | 1.9 | -63.9* | 8.1
O=C(NCCc1c[nH]c2ccccc12)C(=O)NCC(c1ccco1)N1CCN(c2ccccc2)CC1 (stereo not drawn) | -1.6 | 41.1* | 0.9 | 11.9 | 4.7
CCOc1ccc(C(=O)Nc2ccc(N3CCN(C)CC3)cc2)cc1Br | -7.9 | -5.6 | -34.6* | -26.0 | 3.8
COc1ccc(CCNC(=O)c2ccc3c(c2)NC(=O)CS3)cc1OC | -1.0 | -4.5 | -32.7* | -5.7 | 0.6
COc1ccc(-n2cc(CNC3CCN(C)CC3)c(-c3cccc(F)c3)n2)cc1 | -2.1 | -10.5 | 1.7 | -28.4 | 46.2*
Cc1ccc(NN2C(=O)C=C(c3ccc(Cl)cc3)C2=O)cc1 | -8.4 | -1.1 | -39.0* | -52.6* | 3.3
O=C(CC1C(=O)NCCN1Cc1c(F)cccc1Cl)NCCCN1CCCC1=O (stereo not drawn) | 1.6 | 11.7 | -38.8* | 13.7 | 0.6
COc1ccc(N2CCN(Cc3nc4c(c(=O)[nH]c(=O)n4C)n3CC(C)C)CC2)cc1 | -0.2 | -15.5 | 0.7 | . | -0.1
N#Cc1c(C(F)(F)F)cc(-c2cccs2)nc1SCC(=O)Nc1ccc(F)cc1 | -1.1 | 0.2 | 5.1 | . | 16.3
